# Experimental data taken from PubChem BioAssay (EPA / NIEHS).
# Records with an inconclusive call do not appear. Calls of active or inactive are those of the source. Rule for the calls: active = hit-call score of the fitted dose curve at least 0.9, where 1 is the maximum; inconclusive = response in the unintended direction; inactive = score below 0.9.
# Biological target: human Peroxisome Proliferator-activated Receptor delta (PPARd), PPARD (gene 5467) (UniProt Q03181)
# Assay: ATG_PPARd_TRANS: Attagene TRANS-FACTORIAL HepG2 Assay for human Peroxisome Proliferator-activated Receptor delta (PPARd) (AID 2283002)
# Outline: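 Transient HepG2 transfection (multiple GAL4-UAS RTUs, chimeric receptor-Gal4); 24 h dosing; total RNA → oligo(dT) RT → PCR → 6-FAM primer extension → HpaI cut → CE. Positive direction vs DMSO.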
# Sequence of human Peroxisome Proliferator-activated Receptor delta (PPARd), PPARD (gene 5467) (Q03181 whole entry, looked up): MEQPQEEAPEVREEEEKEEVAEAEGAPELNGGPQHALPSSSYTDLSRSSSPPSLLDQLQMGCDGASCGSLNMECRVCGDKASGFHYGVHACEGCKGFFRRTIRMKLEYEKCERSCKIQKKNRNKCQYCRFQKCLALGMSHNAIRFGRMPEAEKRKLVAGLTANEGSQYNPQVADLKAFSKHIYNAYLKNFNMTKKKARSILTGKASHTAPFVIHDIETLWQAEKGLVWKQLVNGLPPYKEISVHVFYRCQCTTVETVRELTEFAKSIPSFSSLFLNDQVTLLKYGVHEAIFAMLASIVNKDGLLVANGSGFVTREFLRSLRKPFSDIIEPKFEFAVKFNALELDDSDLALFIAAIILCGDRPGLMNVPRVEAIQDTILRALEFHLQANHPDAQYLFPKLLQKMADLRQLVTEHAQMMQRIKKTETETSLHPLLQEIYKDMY
Structure (SMILES),outcome,AC50
CC(=O)OC(C)(C)C,inactive,–
CCCCCCCCCCCCCC(=O)OCC,inactive,–
CC(=O)CCc1ccc(O)cc1,inactive,–
CCCCCc1cccc(=O)o1,inactive,–
CC(=O)Oc1c(C)c(C)c2c(c1C)CC[C@@](C)(CCC[C@H](C)CCC[C@H](C)CCCC(C)C)O2,inactive,–
CC(C)Cc1ccc(C(C)C(=O)O)cc1 (configuration not stated),–,142 µM (active)
Cc1cccc(O)c1,inactive,–
O=C(O)C1=NN(c2ccc(S(=O)(=O)O)cc2)C(=O)C1,inactive,–
CCCCOCC(C)OCC(C)O (configuration not stated),inactive,–
CC(C)=CC(=O)O,inactive,–
CCCCC/C=C\C=C\C(=O)OCC,inactive,–
CCCCCCCCCC(=O)OCC,inactive,–
CC1(C)[C@H](C=C(Cl)Cl)[C@H]1C(=O)OCc1cccc(Oc2ccccc2)c1,inactive,–
CC(C)(O)C(=O)c1ccc(OCCO)cc1,inactive,–
O=S1(=O)CC=CC1,inactive,–
CCC(=O)OC(C)(C)C1CC=C(C)CC1 (configuration not stated),inactive,–
Cc1cc(N)n(-c2ccccc2)n1,inactive,–
C=CCOC(=O)/C=C\C(=O)OCC=C,inactive,–
CCCCOCCOCCOCCO,inactive,–
CC(C)(CO)CO,inactive,–
C/C=C(\C)C(=O)OC/C=C(\C)CCC=C(C)C,inactive,–
Brc1cc(Br)cc(Br)c1,inactive,–
